This is part of a sample that, as a whole, favours compounds with a hit. Of some 83,000 tested, about 20% had one in any assay.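 Cells were grown in 96-well plates and exposed to the test compound at a single concentration for 48 hours; results are reported as percent growth, with values below 10 considered active.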 The source made the active and inactive calls.
Key:
Experiment in all cases: NCI-60 one-dose screen, 48 h (100 = growth as untreated, 0 = no growth, -100 = all killed)
T-47D breast = conditions: 10 µM
BT-549 breast = conditions: 10 µM unless noted
MCF7 breast = conditions: 10 µM unless noted
HCT-116 colon = conditions: 10 µM unless noted
HCC-2998 colon = conditions: 10 µM unless noted
KM12 colon = conditions: 10 µM unless noted
MDA-MB-435 melanoma = conditions: 10 µM unless noted
SW-620 colon = conditions: 10 µM unless noted

Measured: growth

COc1ccc(Nc2[nH]n(C3=Nc4ccccc4Sc4ccccc43)c(=O)c2C#N)cc1
inactive: T-47D breast 17.9% | BT-549 breast 52.8% | MCF7 breast 30.7% | HCT-116 colon 30.6% | HCC-2998 colon 40.8% | KM12 colon 43.8%

O=C(CC(O)c1ccccc1)Nc1ccccn1 (stereo unspecified)
inactive: T-47D breast 94.1% | MDA-MB-435 melanoma 97.9% | SW-620 colon 109% | MCF7 breast 103% | HCT-116 colon 97.6% | HCC-2998 colon 102% | KM12 colon 103%

Oc1cccc(Nc2nc(-c3ccccn3)cs2)c1
inactive: T-47D breast 87.3% | BT-549 breast 95.1% | MDA-MB-435 melanoma 105% | MCF7 breast 84.1% | HCT-116 colon 97.1% | KM12 colon 103%

CN1CCN(C)c2cncc(Br)c2C1=O
active: MDA-MB-435 melanoma -81.7%
inactive: T-47D breast 101% | SW-620 colon 102% | MCF7 breast 105% | HCC-2998 colon 98% | KM12 colon 105%

NC1=NC(c2ccccc2OS(=O)(=O)c2ccc(Br)cc2)n2c(nc3ccccc32)N1 (stereo unspecified)
inactive: T-47D breast 81.2% | MDA-MB-435 melanoma 73.1% | SW-620 colon 96% | MCF7 breast 77.3% | KM12 colon 100%

O=C(COc1ccc(/C=C2\CSc3ccccc3C2=O)cc1)c1ccc(Cl)cc1
inactive: T-47D breast 94.8% | BT-549 breast 110% | MDA-MB-435 melanoma 95.6% | SW-620 colon 115% | MCF7 breast 114% | HCT-116 colon 94.1% | KM12 colon 106%

COc1cc(CNCCCN2C(=O)c3ccc4c5c(ccc(c35)C2=O)C(=O)N(CCCNCc2cc(OC)c(OC)c(OC)c2)C4=O)cc(OC)c1OC
active: T-47D breast -56.9% | MDA-MB-435 melanoma -71.5% | SW-620 colon -69.8% | MCF7 breast -58.1% | HCT-116 colon -61.8% | HCC-2998 colon -92.4% | KM12 colon -86.9%

COc1ccc(OC2=C(C#N)C(=N)N3c4ccccc4Sc4ccccc4C3N2)cc1 (stereo unspecified)
inactive: T-47D breast 87% | BT-549 breast 96.9% | MCF7 breast 95.6% | HCT-116 colon 103% | HCC-2998 colon 95.2% | KM12 colon 97.7%

COc1ccc(C(=O)COc2cccc(/C=C3\CSc4ccc(C)cc4C3=O)c2)cc1
active: SW-620 colon -21.5%
inactive: T-47D breast 79.7% | BT-549 breast 108% | MDA-MB-435 melanoma 69.5% | MCF7 breast 30.9% | HCT-116 colon 53.1% | KM12 colon 79.6%

C=C[C@H]1C[C@@H]2C[C@@H]3[C@H]4C/C=C\C(=O)NCCCC5NC(=O)C(=C(O)/C=C/[C@@H]4CC(=O)[C@H]3[C@@H]2[C@H]1C)C5=O (stereo partly specified)
active: T-47D breast -53.5% | MDA-MB-435 melanoma -19.2% | SW-620 colon -58.2% | MCF7 breast -63.8% | HCC-2998 colon -30% | KM12 colon -17.4%

COc1cc(/C=C/C(=O)C(=Cc2ccc(F)c(F)c2)C(=O)/C=C/c2ccc(O)c(OC)c2)ccc1O
inactive: T-47D breast 44.1% | MCF7 breast 35.8%
active: MDA-MB-435 melanoma 0.136% | SW-620 colon -44.7% | HCT-116 colon -76.5% | HCC-2998 colon -71.9% | KM12 colon 1.53%

O=S(=O)(/N=C1C=C/C(=N\S(=O)(=O)c2ccccc2)c2ccccc2\1)c1ccccc1
active: MDA-MB-435 melanoma 0.648%
inactive: T-47D breast 93.1% | BT-549 breast 104% | SW-620 colon 112% | MCF7 breast 84.1% | HCT-116 colon 94.5% | KM12 colon 101%

NC(=S)N/N=C1\c2ccccc2-c2c(F)c(F)c(F)c(F)c21
active: T-47D breast 8.63% | HCT-116 colon 5.16%
inactive: MDA-MB-435 melanoma 99.6% | SW-620 colon 59.8% | MCF7 breast 28.7% | HCC-2998 colon 90.1% | KM12 colon 93.5%

Cc1ccc(S(=O)(=O)N2CCc3ccc(O)c4c3C2Cc2cc(Cl)ccc2-4)cc1 (stereo unspecified)
inactive: T-47D breast 65.4% | SW-620 colon 33.1% | MCF7 breast 23.3% | HCT-116 colon 70.9% | KM12 colon 30.8%
active: MDA-MB-435 melanoma 8.9%

COc1ccc(C2OCC(C)(C)CO2)cc1OC
inactive: T-47D breast 97.3% | BT-549 breast 109% | SW-620 colon 106% | MCF7 breast 104% | HCT-116 colon 109% | HCC-2998 colon 102% | KM12 colon 112%

CC(=O)N(CC(O)CO)c1c(I)c(C(=O)NCCO)c(I)c(C(=O)NCC(O)CO)c1I (stereo unspecified)
inactive: BT-549 breast 94.3% | MDA-MB-435 melanoma 105% | SW-620 colon 109% | MCF7 breast 104% | HCT-116 colon 97%

COc1cc(/C=C/C(=O)CC(=O)/C=C/c2cc(Br)c(OC)c(OC)c2)cc(Br)c1OC
inactive: T-47D breast 83.7% | MDA-MB-435 melanoma 101% | SW-620 colon 114% | MCF7 breast 97.4% | HCT-116 colon 98.3% | HCC-2998 colon 109% | KM12 colon 103%

Cc1ccc(S(=O)(=O)N2CCc3ccc(O)c4c3C2Cc2ccc3c(c2-4)OCO3)cc1 (stereo unspecified)
inactive: T-47D breast 46% | SW-620 colon 37.2% | MCF7 breast 20.6% | HCT-116 colon 13%
active: MDA-MB-435 melanoma -4.03% | HCC-2998 colon -25.8%

C(=C\c1ccccc1)/CN1CCN(C(c2ccccc2)c2ccccc2)CC1
inactive: T-47D breast 79.7% | BT-549 breast 92.2% | SW-620 colon 90.3% | MCF7 breast 92.4% | HCT-116 colon 95.8% | HCC-2998 colon 100% | KM12 colon 104%

CC(=O)OC[C@H](O)[C@@]1(O)CC[C@H]2[C@@H]3CCC4=CC(=O)CC[C@]4(C)[C@H]3[C@@H](O)C[C@@]21C
inactive: T-47D breast 113% | MDA-MB-435 melanoma 119% | SW-620 colon 102% | MCF7 breast 112% | HCT-116 colon 98.4% | HCC-2998 colon 103% | KM12 colon 105%

Cc1c(C(=O)Nc2nc(-c3ccccc3)cs2)nnn1-c1ccccc1Br
inactive: BT-549 breast 35.5% [50 µM] | MDA-MB-435 melanoma 20.1% [50 µM] | SW-620 colon 61% [50 µM] | MCF7 breast 19% [50 µM] | HCT-116 colon 32.6% [50 µM] | HCC-2998 colon 72.7% [50 µM]

CC(=O)OC[C@]1(C)C=C2C(=O)[C@](C)(O)C3(CC3)C(C)=C2[C@H]1OC(C)=O
inactive: BT-549 breast 72.6% | MDA-MB-435 melanoma 95.4% | SW-620 colon 88.2% | MCF7 breast 57.1% | HCT-116 colon 62.3% | HCC-2998 colon 81.8%

CCC(C)Oc1cc(/C=N/NC(=O)c2cnn3c2NC(c2ccccc2)C3)ccc1OC (stereo unspecified)
active: MDA-MB-435 melanoma 0.38%
inactive: BT-549 breast 40.7% | SW-620 colon 27.3% | MCF7 breast 18.5% | HCT-116 colon 22% | HCC-2998 colon 72.3% | KM12 colon 20.2%

C[C@]1(CO)C[C@@H](O)C[C@]2(C)[C@@H]1CC[C@@]13C[C@@H]4[C@@H](C[C@H]12)[C@]4(C)C3
inactive: BT-549 breast 98.8% | MDA-MB-435 melanoma 99.5% | SW-620 colon 101% | MCF7 breast 102% | HCT-116 colon 89.3% | HCC-2998 colon 119% | KM12 colon 109%

COc1ccc(NC(=O)COc2ccccc2)c(C(N)=O)c1
inactive: BT-549 breast 55.9% | SW-620 colon 27.1% | MCF7 breast 23.8% | HCT-116 colon 25.9% | HCC-2998 colon 46.5% | KM12 colon 25.2%
active: MDA-MB-435 melanoma -70%

CCCCC(CCCC)(S(=O)(=O)CC)S(=O)(=O)CC
inactive: BT-549 breast 96.6% | MDA-MB-435 melanoma 97.4% | SW-620 colon 102% | MCF7 breast 105% | HCT-116 colon 98.9% | HCC-2998 colon 111% | KM12 colon 96.7%

c1ccc(-c2n(Cc3ccc4ccccc4c3)c3ccccc3[n+]2Cc2ccc3ccccc3c2)cc1
active: BT-549 breast -28.2% | MDA-MB-435 melanoma -76.4% | SW-620 colon -48.5% | MCF7 breast -44.2% | HCT-116 colon -85.4% | HCC-2998 colon -79.3% | KM12 colon -86.8%

c1ccc2cc(-c3n(Cc4ccc5ccccc5n4)c4ccccc4[n+]3Cc3ccc4ccccc4n3)ccc2c1
active: BT-549 breast -5.25% | MDA-MB-435 melanoma -35.6% | SW-620 colon -9.76% | MCF7 breast -10.4% | HCT-116 colon 2.75% | HCC-2998 colon -52.7% | KM12 colon -80.8%

COc1ccc(OC)c(C2C(C#N)=C(N)Oc3cc(O)ccc32)c1 (stereo unspecified)
inactive: BT-549 breast 94.1% | MDA-MB-435 melanoma 83.4% | SW-620 colon 101% | MCF7 breast 99.3% | HCT-116 colon 96.3% | HCC-2998 colon 109% | KM12 colon 94%

NC(=O)c1cc(Cl)ccc1NC(=O)COc1ccccc1
active: MDA-MB-435 melanoma -56.9%
inactive: BT-549 breast 43.8% | SW-620 colon 35.3% | MCF7 breast 30.5% | HCT-116 colon 31.5% | HCC-2998 colon 83.1% | KM12 colon 38.3%

CCCCNNC(=O)c1ccc(Br)cc1
inactive: BT-549 breast 78.7% | MDA-MB-435 melanoma 36.5% | SW-620 colon 32.6% | MCF7 breast 48% | HCT-116 colon 19.5% | HCC-2998 colon 61.4% | KM12 colon 78.1%

O=C1/C(=C/c2ccc([N+](=O)[O-])cc2)Oc2ccc(O)cc21
active: MCF7 breast 3.33% | HCT-116 colon 9.15%
inactive: BT-549 breast 96.5% | MDA-MB-435 melanoma 95% | SW-620 colon 25.9% | HCC-2998 colon 46% | KM12 colon 102%

O=C(N/N=C/c1ccc2c(c1)OCO2)c1cnn2c1NC(c1ccccc1)C2 (stereo unspecified)
active: MDA-MB-435 melanoma 3.07%
inactive: BT-549 breast 60.6% | SW-620 colon 43.6% | MCF7 breast 33% | HCT-116 colon 25.1% | HCC-2998 colon 45.3% | KM12 colon 21.3%

COc1cc(Cn2cc(F)c(=O)[nH]c2=O)cc(OC)c1
inactive: BT-549 breast 95.4% [50 µM] | MDA-MB-435 melanoma 109% [50 µM] | SW-620 colon 102% [50 µM] | MCF7 breast 104% [50 µM] | HCT-116 colon 111% [50 µM] | HCC-2998 colon 114% [50 µM] | KM12 colon 108% [50 µM]

COc1ccc(/C=C2\Oc3cc(C)c(Cl)cc3C2=O)cc1OC
inactive: BT-549 breast 89.1% | MDA-MB-435 melanoma 96.6% | SW-620 colon 104% | MCF7 breast 83.1% | HCT-116 colon 84.6% | HCC-2998 colon 116% | KM12 colon 100%

O=S(=O)(Nc1ccccc1Cl)c1ccc(-c2cnc(C3CC3)o2)cc1
inactive: BT-549 breast 49.5% | SW-620 colon 26.2% | MCF7 breast 15.7% | HCT-116 colon 22.3% | HCC-2998 colon 39.9% | KM12 colon 20.5%
active: MDA-MB-435 melanoma -35.2%

COc1ccc(C2CC(c3cc(OC)c(OC)c(OC)c3)=NN2c2ccc(S(N)(=O)=O)cc2)cc1 (stereo unspecified)
inactive: BT-549 breast 83.9% | MDA-MB-435 melanoma 66.2% | SW-620 colon 67.9% | MCF7 breast 57% | HCT-116 colon 48.2% | HCC-2998 colon 79.7% | KM12 colon 63.5%
